# Compound activity deposited in PubChem BioAssay by National Center for Advancing Translational Sciences (NCATS).
# Cruzain Triton – qHTS Assay for Promiscuous and Specific Inhibitors of Cruzain (with detergent). purified cruzain, Z-FR-AMC fluorescence, 0.01% Triton. AID 1478, 2009. Potency, µM, for inactives: max response, negative = inhibition, usual class: inhibitors. 0.43% of 200,000 active;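 note: plate controls were neutral wells for no effect and buffer without enzyme for full effect; nearly all actives have a fitted effect of over 40% in size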
# Target sequence (P25779 123-467 limits assumed): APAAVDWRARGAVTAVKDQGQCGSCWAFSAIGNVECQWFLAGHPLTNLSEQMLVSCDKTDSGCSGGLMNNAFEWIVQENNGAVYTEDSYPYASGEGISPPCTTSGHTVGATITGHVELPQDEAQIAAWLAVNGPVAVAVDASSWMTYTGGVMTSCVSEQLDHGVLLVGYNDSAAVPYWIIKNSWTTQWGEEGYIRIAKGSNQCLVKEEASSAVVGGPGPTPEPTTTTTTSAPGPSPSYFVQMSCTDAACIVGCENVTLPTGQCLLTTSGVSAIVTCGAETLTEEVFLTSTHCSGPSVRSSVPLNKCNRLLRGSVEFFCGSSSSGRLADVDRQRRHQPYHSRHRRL
#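 Sodium acetate buffer (100 mM, pH 5.5) containing 5 mM DTT and 0.01% Triton X-100 hosted 1.5 nM cruzain and test compound for 15 min at room temperature. Cleavage of 2 uM Z-FR-AMC was then tracked by fluorescence.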
# NS1 inh – qHTS Assay for Inhibitors of Influenza NS1 Protein Function | Potency, µM (series often up to 46.1 µM), without a hit: at the top dose activity, positive = more growth | 0.4% of 270,000 active | AID 2326, 2010; calls by dose curve; note: actives are rising curves; nearly all actives have a fitted effect of over 50% in size
#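 A cell-based growth assay was used: compounds that relieve NS1-induced slow growth of budding yeast raise OD600. Assay medium was yeast nitrogen base with ammonium sulphate and -URA supplement, pH 6.0, with 2% galactose.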
# Cruzain noTriton – qHTS Assay for Promiscuous and Specific Inhibitors of Cruzain (without detergent). Potency, µM, inactives show max response, negative = inhibition, actives largely listed as inhibitors. purified cruzain, Z-FR-AMC fluorescence, no detergent. 2.3% of 200,000 active. Cruzipain (Trypanosoma cruzi), P25779;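 note: plate controls were enzyme without inhibitor for no effect and buffer without enzyme for full effect; nearly all actives have a fitted effect of over 40% in size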
#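 Detergent-free condition (0.00005% Triton X-100) in acetate buffer pH 5.5 with DTT. 1.5 nM enzyme and compound were pre-mixed 15 min, then 2 uM Z-FR-AMC substrate added; reaction progress from fluorescence change between first and third reads (60 s).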
# The depositor's hits bear a star; ? = inconclusive; / = no result shown. The full list was thinned out, with hits kept by preference. Unless noted, calls come from the whole dose curve; as a rule, active = well fitted curve in the direction sought with a large enough effect; inconclusive = small, poorly fitted or top-dose-only effect, or another doubt; inactive = no such curve, though single readings can be large; an effect the other way counts as inactive or inconclusive. Potency is the fitted concentration of half-maximal effect.
SMILES,Cruzain Triton,NS1 inh,Cruzain noTriton
COc1cccc(C(=O)N2c3cc(C)ccc3C(C)(c3ccccc3)CC2(C)C)c1 (stereo not drawn),-6%,/,?
Cc1ccc(-n2c(SCC(=O)Nc3ccc4c(c3)OCCO4)nc3c([nH]c4ccccc43)c2=O)cc1,-7%,/,25µM*
CCC(C)NC(=O)c1cc(-c2cccs2)nc2ccccc12 (stereo not drawn),/,0%,/
C(=N\Nc1nc(-c2ccccc2)cs1)/c1cccnc1,-8%,-10%,-8%
CO[C@H]1[C@H](O)[C@H](O[C@@H]2[C@H](Oc3cccc4c(O)c5c(=O)oc6ccc(C)c7c(=O)oc(c34)c5c67)O[C@@H](C)[C@H](O)[C@H]2O)O[C@@H](C)[C@@H]1O,5%,-5%,4%
CSc1nncc(/C(C)=N\Nc2cccc(C)c2)n1,2%,-12%,13µM*
Cc1ccc2cc(/C=N/NC(=O)[C@H](C)NC(=O)OC(C)(C)C)c(Cl)nc2c1,-1%,9%,2%
CN(C)c1ccccc1CN1CCCN(Cc2ccccc2N(C)C)C1c1ccncc1,-1%,-3%,1%
Cc1ccccc1Cn1cc(S(=O)(=O)CC(=O)Nc2nccs2)c2ccccc21,-7%,-12%,16µM*
O=S(=O)(c1cccs1)N1CN(Cc2ccco2)c2nc3ccccc3nc21,/,-6%,/
O=C(COC(=O)/C=C/c1ccccc1[N+](=O)[O-])Nc1ccc(OC(F)F)cc1,-1%,-2%,-21%
COc1ccc(-c2ccc(NS(=O)(=O)c3ccc(C(C)=O)cc3)cc2)nn1,-5%,/,5%
C/C(=N\NC(=O)CSCc1ccc(Cl)cc1)c1ccc(NC(=O)c2ccccc2)cc1,-4%,-4%,25µM*
Cc1c2ccccc2c(CSC(=N)N)c2ccccc12,1%,-6%,0%
COc1ccc(O)c(-c2cc(-c3ccccc3Cl)[nH]n2)c1,/,-137%,/
O=C(Nc1c(C(=O)Nc2cccc(F)c2)oc2ccccc12)c1cc2ccccc2o1,-3%,/,16µM*
COc1ccc(Nc2ncnc3sc(-c4ccccc4)cc23)cc1,-5%,-4%,32µM*
CCc1ccc(S(=O)(=O)c2c(C(=O)c3ccc(C)c(C)c3)cnc3ccccc23)cc1,-3%,/,13µM*
COc1cccc(-c2csc(N3CCN(S(=O)(=O)c4ccc(F)cc4)CC3)n2)c1,0%,1%,25µM*
COc1cccc(CNC(=O)C(=O)NCC(c2ccc3c(c2)OCO3)N2CCOCC2)c1 (stereo not drawn),-3%,/,-5%
N#Cc1cccc(NC(=O)Cn2nc(Cc3ccncc3)c3ccccc3c2=O)c1,-5%,/,-19%
COc1ccc(CNC(=O)Cn2c(=O)oc3cc(S(=O)(=O)NCc4ccccc4)ccc32)cc1,-4%,/,-1%
CCOc1cc(/C=C2\CN(C)C/C(=C\c3ccc(O)c(OCC)c3)C2=O)ccc1O,/,1%,/
CCCC(=O)Nc1ncnc2c1ncn2[C@@H]1O[C@H]2COP(=O)(O)O[C@@H]2[C@@H]1OC(=O)CCC,-3%,/,-2%
COc1cccc(C(=O)Nc2ccc(-c3cn4cccnc4n3)cc2)c1OC,-19%,/,?
SMILES,Cruzain Triton,NS1 inh,Cruzain noTriton
COc1ccc([C@]23Cc4cc(OC)c(OC)cc4C(O2)c2c(cc(C)oc2=O)O3)cc1,/,14%,/
NC(N)=NNC(=O)C(=O)O,-1%,13%,0%
CCc1ccc(NC(=O)CSc2nc3n[nH]c(C)c3c(=N)n2-c2ccccc2C)cc1,-2%,/,-25%
CCN1CCc2c(sc(N)c2C#N)C1,-3%,1%,-5%
CC(C)N=C(NC#N)SCc1ccc(F)cc1,3%,-96%,9%
COc1ccc(-c2nnc(-c3cc4ccccc4oc3=O)o2)cc1,-1%,22%,16µM*
O=c1c2oc3ccccc3c2n(Cc2ccccc2F)c(=O)n1Cc1ccccc1,0%,/,13%
CCOC(=O)c1c(NC(=O)c2cc(CC)on2)sc(C)c1C,-2%,/,-3%
CC(=O)N1CCN(c2ccccc2NC(=O)c2cc(Br)ccc2Cl)CC1,-2%,5%,3%
COc1ccc(/C=N/NC(=O)c2ccccc2Cl)cc1CSc1nc2ccccc2s1,-8%,14%,16µM*
Cc1ccc(Cl)cc1NC(=O)CN1C(=O)CSc2ccc(S(=O)(=O)N3CCCC3)cc21,-5%,/,-5%
COc1cccc(OCc2cc(C3Nc4ccccc4C(=O)N3Cc3ccco3)ccc2OC)c1 (stereo not drawn),-7%,16%,16µM*
CC1=C2C(=COC(C)C2C)C(=O)C(C(=O)O)=C1O (stereo not drawn),-3%,/,0%
CC1(C)N=C(N)NC(Nc2cccc(Br)c2)=N1,-1%,-5%,6%
Cc1ccc(-n2c(=O)cc(N3CCN(c4ccccc4Cl)CC3)[nH]c2=O)cc1,1%,/,-10%
CN1CCN(c2ccccc2NC(=O)c2ccc(N3CCCCC3)c([N+](=O)[O-])c2)CC1,/,4%,/
O=C(Cn1c(=O)oc2ccccc21)Nc1nc(-c2ccc(Br)cc2)cs1,1%,-8%,16µM*
COc1ccc(-c2cc(C(=O)Nc3cccc(Cl)c3)no2)cc1,/,8%,/
COc1cccc(-c2csc(N3CCN(C(=S)Nc4ccc(Cl)cc4)CC3)n2)c1,7%,29%,25µM*
CCCCC(=O)Nc1nc(C)c(-c2csc(Nc3cc(Cl)ccc3OC)n2)s1,1%,?,10µM*
CC(C)OC(=O)[C@@H]1CC[C@H](C)[C@@H](CCCCO)O1,0%,/,-4%
O=C(Nc1nnc(CCS(=O)(=O)c2ccc3ccccc3c2)s1)c1ccc([N+](=O)[O-])cc1,-1%,-9%,13µM*
COc1ccc2c(C)nc(Nc3nc(C)cc(=O)[nH]3)nc2c1,/,-52%,/
O=C(N/N=C\c1cccc(O)c1)c1ccncc1,0%,-4%,5%
O=C(CSc1nc2cc(Cl)ccc2c(=O)n1Cc1ccco1)Nc1ccc(S(=O)(=O)N2CCOCC2)cc1,-5%,?,?
CN(C)c1ccc(/C=C2\SC(=S)N(Nc3ncc(C(F)(F)F)cc3Cl)C2=O)cc1,-9%,9%,13µM*
COc1ccc(C(=O)N2CCC3(CCCN(Cc4cc(C(F)(F)F)cc(C(F)(F)F)c4)C3)CC2)cc1,-8%,/,20%
CCOC(=O)N1CCN(S(=O)(=O)c2ccc(C(=O)N(CCN(C)C)c3nc4ccc(Cl)cc4s3)cc2)CC1,/,2%,/
O=C(c1ccc2c(c1)N(Cc1ccccc1F)C(=O)c1ccccc1S2(=O)=O)N1CCc2ccccc21,0%,/,3%
COc1ccc(OC/C(O)=C(\C#N)c2nc3ccccc3[nH]2)cc1,-1%,11%,25µM*
